In the library only some 1.9% were active in any assay of this set; here they are far more common.
Ba/F3 V617F tox – lowers viability of Ba/F3 cells expressing EpoR and JAK2V617F | ATP luminescence | inhibition, % at 5.6 µM | actives 1.1% (n = 220,000) | AID 1446;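 active = inhibition above the campaign mean plus 3 SD over all tested compounds, cut at about 24% in these data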;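 note: cytokine-independent growth of Ba/F3 cells driven by EpoR plus mutant JAK2; 0% = DMSO-treated cells and 100% = JAK inhibitor I control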
BaF3 parental – counter-screen for JAK2V617F inhibitors: parental Ba/F3 viability inhibitors. CellTiter-Glo ATP luminescence. actives 1.1% (n = 220,000). inhibition, % at 5.6 µM;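 active = inhibition above a per-campaign cutoff, the mean inhibition of all tested compounds plus 3 SD, cut at about 27% in these data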;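 note: 0% = DMSO wells and 100% = JAK Inhibitor I control wells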
IEC-6 tox – kills IEC-6 intestinal cells in KLF5 counter-screen. IEC-6 cytotoxicity, luminescence viability. inhibition, % at 5 µM. actives 0.78% (n = 290,000);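 note: 0% = plate median of test compound wells and 100% = cytotoxic reference compound wells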
APP 5UTR inh – APP translation inhibition; SH-SY5Y APP 5'UTR-luciferase reporter, luminescence; inhibition, % at 2 µM; actives 0.82% (n = 190,000); AID 1285;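 active = inhibition above a set limit, derived from the sample mean plus 3 SD, cut at about 45% in these data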
KLF5 inhibitor – suppresses KLF5 promoter-driven expression; AID 1700; inhibition, % at 5 µM; DLD-1 KLF5 promoter-luciferase reporter, luminescence; actives 0.23% (n = 290,000);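 active = inhibition above a per-plate limit of that plate's mean compound inhibition plus 3 SD, cut at about 60% in these data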;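 note: 0% = DMSO wells and 100% = LY294002 at 200 µM; higher means less KLF5 promoter-driven luciferase light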
IEC-6 cytotox cf – confirmation of cytotoxic compounds in rat IEC-6 intestinal epithelial cells; actives 63% (n = 1,900); shares compounds with IEC-6 tox; AID 1907; IEC-6 rat intestinal epithelial viability, luminescence; inhibition, % at 5 µM;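 note: 0% = vehicle and 100% = reference cytotoxic drug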
* hit, by the source's call; / = no result shown. Cut-off read from the data, not from the text of the source, unless noted: active = inhibition above about 22%; inactive = the rest.

SMILES	Ba/F3 V617F tox	BaF3 parental	IEC-6 tox	APP 5UTR inh	KLF5 inhibitor	IEC-6 cytotox cf
COc1ccccc1NC(=O)NC1CCCCCCC1	/	/	-1	/	-14	/
COc1ccc(/C=N/NC(=O)c2ccc(Br)cc2)c(OC)c1	2	4	5	6	-38	/
Cc1ccc(C(=O)NCC(=O)N2CCc3ccccc3C2)cc1C	/	/	-1	/	-22	/
CCOc1ccc(Cl)cc1S(=O)(=O)n1cnc2ccccc21	0	6	8	11	-20	/
COc1cccc(/C=N/Nc2ccc(S(=O)(=O)O)cc2)c1O	-4	3	0	-14	-2	/
COc1ccc(NC(=S)NNC(=O)c2ccccc2OC(F)F)cc1	76*	55*	39*	26	-24	23*
N/C(=N\OC(=O)c1ccccc1)c1ccn[nH]1	/	/	5	/	-131	/
O=C(CN(C(=O)CCC(=O)Nc1nccs1)c1cccc(F)c1)NCc1ccccc1	/	/	3	/	-2	/
COc1cc2c(cc1OC)C(COc1ccc(C(C)C)cc1)NCC2 (stereo not given)	/	/	-3	/	-14	/
Cc1ccc(-c2cnc(C3CC3)o2)cc1S(=O)(=O)Nc1ccccc1	/	/	38*	/	17	47*
CCOC(=O)CN1C2=NCCCN2c2ccccc21	-2	0	-1	8	-28	/
CO/N=C/c1ccc(OC)c(Oc2nc(OC)cc(OC)n2)c1	-1	10	28*	66*	14	3
Cc1noc(NS(=O)(=O)c2ccc(NC(=O)c3nn(-c4ccccc4)ccc3=O)cc2)c1C	/	/	-2	/	-20	/
CCCCCn1nnc2c(=O)oc3ccccc3c21	-1	9	0	5	-7	/
CCc1ccc(NC(=S)N2CCCC(C(F)(F)F)C2)cc1 (stereo not given)	-3	2	1	-21	-22	/
COc1cc(/C=N/NC(=O)CC#N)cc(Br)c1O	-4	0	37*	-6	9	-6
CCOc1ccc(C(=O)C(CCC(CN(C)C)C(=O)c2ccc(OCC)cc2)CN(C)C)cc1 (stereo not given)	101*	40*	29*	92*	19	27*
O=C(OCc1cnc(Cl)s1)c1ccccc1Cl	1	8	-15	-8	-24	/
COc1cccc2sc(Nc3nnc(-c4cccs4)o3)nc12	11	10	69*	-71	-8	59*
C/C(=N/NC(=O)CN(c1ccccc1)S(=O)(=O)c1ccccc1)c1ccccc1O	/	/	46*	/	22	38*
COc1ccccc1C1CC(=O)Nc2cc(C)c(C)cc21 (stereo not given)	/	/	36*	/	-11	6
CC(=O)c1ccc(NS(=O)(=O)c2cc(-c3cnc(C4CC4)o3)ccc2C)cc1	/	/	11	/	-32	/
COc1ccc(S(=O)(=O)N2CCC(C(=O)NCc3ccncc3)CC2)cc1C	/	/	-12	/	4	/
Cc1ccccc1NS(=O)(=O)c1cc2c3c(c1)CC(=O)N3CCC2	/	/	2	/	-38	/
O=c1[nH]c(SCc2nc3ccccc3n2Cc2ccccc2)nc2ccccc12	-5	3	5	/	-34	/
SMILES	Ba/F3 V617F tox	BaF3 parental	IEC-6 tox	APP 5UTR inh	KLF5 inhibitor	IEC-6 cytotox cf
CCOc1c(Cl)cc(C(=O)Nc2ccccc2C(=O)O)cc1Cl	25*	27*	37*	6	-77	17
N=c1c(C(=O)NC2CCCCC2)cc2c(=O)n3ccccc3nc2n1Cc1ccco1	/	/	42*	/	3	10
CCOc1ccccc1C1CC(=O)Nc2cc(OC)c(OC)c(OC)c21 (stereo not given)	-1	2	-4	-5	-49	/
CN1CCN(c2ncnc3c2[nH]c2ccc(F)cc23)CC1	1	8	4	-4	-20	/
CCOC(=O)C1=C(C(F)(F)F)Nc2ncnn2C1c1cc(OC)ccc1OC (stereo not given)	-3	-2	1	0	-20	/
Cc1nnc(N/N=C/c2c(Cl)cccc2Cl)n1N	-1	0	102*	4	-3	-13
O=C(c1ccc2c(=O)n3c(nc2c1)CCCCC3)N1CCc2ccccc21	0	2	-2	/	-18	/
O=C(Nc1cc(=O)[nH]c(=O)[nH]1)c1cc(Cl)ccc1Cl	/	/	45*	/	45	14
Cc1cccc(NC(=O)c2ccc(N3C(=O)C4C5C=CC(C6CC56)C4C3=O)cc2)c1 (stereo not given)	/	/	23*	/	-34	12
